Screens as filed in PubChem.
HepG2 tox = kills HepG2 cells in TGF-b inhibitor counter-screen. HepG2 CAGA-GFP viability, ATP luminescence, 18 h. Potency, µM (titrated, usually from 46.1 µM), without a hit: at the highest dose activity change, negative = cytotoxicity, actives largely listed as cytotoxic. 410,000 tested, 0.76% active
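CellTiter-Glo luminescence gave cytotoxicity after 18 hours at 37 degrees C. The cells were HepG2 CAGA-GFP in 1% FBS DMEM, stimulated with 500 pg/mL TGF-beta after compound addition. %Activity was normalised to no-cell wells (complete cell-killing) and DMSO (no toxicity), and curves were fitted and classified.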
ATXN viability = viability counter-screen for ATXN expression inhibitors; S2 cells (HEK-293 line with an ATXN2-luciferase reporter) viability, CellTiter-Fluor protease fluorescence, 24 h; 400,000 tested, 0.49% active; Potency, µM (series often up to 56.7 µM), actives largely listed as cytotoxic; AID 651635; note: nearly all actives have a fitted effect of over 40% in size
TGFb SMAD3 inh = blocks TGF-b signaling; HepG2 CAGA-GFP TGF-b/SMAD3 reporter, GFP fluorescence, 18 h; TGF-beta stimulated, 500 pg/mL final; Potency, µM (highest dose often 46.1 µM), for inactives: at the highest dose activity, negative = inhibition, actives largely listed as inhibitors; 410,000 tested, 1.2% active; AID 588855; note: % is set by controls: 0 for no effect and ±100 for the full control effect; nearly all actives have a fitted effect of over 65% in size
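HEPG2 CAGA-GFP cells (1000/well, DMEM with 1% FBS) were pre-incubated 2 h at 37 degrees C, given compound by pin tool, then stimulated with TGF-beta at 500 pg/mL final for 18 h before per-cell GFP fluorescence imaging.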
DT40 TDP1 CPT = growth inhibition of DT40 Tdp1-/-;hTDP1 cells with camptothecin (screen for TDP1 inhibitors); chicken DT40 Tdp1-/-;hTDP1 cells + 20 nM CPT, ATP luminescence, 48 h; 420,000 tested, 12% active; Potency, µM (series often up to 46.2 µM), inactives show at the highest dose activity change, negative = growth inhibition, actives largely listed as inhibitors; note: % is set by controls: 0 for no effect and ±100 for the full control effect; nearly all actives have a fitted effect of over 55% in size
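Chicken DT40 Tdp1-/- cells stably complemented with human TDP1 were seeded at 400 cells/well in medium containing 20 nM camptothecin, exposed to pin-transferred compounds, and grown at 37 °C for at least 48 hr. Viability was read as ATP luminescence.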
ATXN2 expr inh = reduces ATXN2 reporter expression in HEK-293 cells. Potency, µM (highest dose often 57 µM), without a hit: top-dose activity change, negative = inhibition, actives largely listed as inhibitors. 360,000 tested, 0.72% active. AID 1745845. HEK-293 ATXN2-luciferase reporter, luminescence, 24 h; note: % is set by controls: 0 for no effect and ±100 for the full control effect; nearly all actives have a fitted effect of over 55% in size
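qHTS (up to 57 uM final) was run with 24 h compound exposure of reporter cells at 37 °C. Each well was multiplexed: SteadyGlo luminescence measured ATXN2-luciferase expression after a fluorogenic Gly-Phe-AFC viability readout (25 uM final).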
TDP1 cell noCPT = qHTS for Inhibitors of human tyrosyl-DNA phosphodiesterase 1 (TDP1): qHTS in cells in absence of CPT; AID 686978, 2013; Potency, µM (top dose mostly 46.2 µM), inactives show at the highest dose activity change, negative = growth inhibition, actives largely listed as inhibitors; 420,000 tested, 15% active; DT40 Tdp1-/- hTDP1 cells, no CPT, ATP luminescence, 48 h; note: % is set by controls: 0 for no effect and ±100 for the full control effect; nearly all actives have a fitted effect of over 55% in size
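Stably hTDP1-transfected Tdp1-null chicken DT40 cells were treated with library compounds minus camptothecin and grown for at least 48 hr at 37 °C, after which cellular ATP was quantified by luminescence.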
* marks the source's active call; other numbers are inactive results; i = inactive; ? = inconclusive; . = no result given; ! = not active in a repeat. Shown are actives, neighbours in structure and some others; about 17% of the full set was active somewhere. Calls come from the whole dose curve; as a rule, active = well fitted curve in the direction sought with a large enough effect; inconclusive = small, poorly fitted or top-dose-only effect, or another doubt; inactive = no such curve, though single readings can be large; an effect the other way counts as inactive or inconclusive. Potency is the fitted concentration of half-maximal effect.

SMILES	HepG2 tox	ATXN viability	TGFb SMAD3 inh	DT40 TDP1 CPT	ATXN2 expr inh	TDP1 cell noCPT
CCCN(C(=O)C(=O)Nc1ccc2nc3n(c(=O)c2c1)CCCCC3)c1ccc(OCC)cc1	8%	?	-19%	13µM*	-6%	13µM*
Cc1ccc(N2C(=O)CC(Sc3nc4ccccc4o3)C2=O)cc1Cl (stereo unspecified)	-37%	.	0%	4.1µM*	?	3.3µM*
COc1ccc(NC(=O)N(C)C[C@H]2Oc3ccc(NS(=O)(=O)c4cccs4)cc3C(=O)N([C@H](C)CO)C[C@@H]2C)cc1	0%	i	1%	-6%	-3%	-2%
C=CCn1c(CSc2ccccc2[N+](=O)[O-])n[nH]c1=S	-6%	i	-11%	5%	11%	-20%
CCC(C(=O)Nc1ccc(S(=O)(=O)Nc2ncccn2)cc1)c1ccccc1 (stereo unspecified)	1%	i	-2%	-3%	5%	20%
COc1ccc2nc3cc(Cl)ccc3c(Nc3cc(C(C)C)c(O)cc3C)c2c1	-70%	?	?	23µM*	?	?
CC(=O)N1CCc2cc(S(=O)(=O)CCC(=O)NCCc3ccccc3)ccc21	-16%	i	-17%	-3%	.	-1%
COc1ccc(C(=O)/C=C/c2ccc(N(C)C)cc2)c(OC)c1	-8%	.	154%	7.3µM*	-13%	10µM*
Nc1c(C(=O)Nc2ccccc2Cl)nnn1Cc1cccc(Cl)c1	-18%	?	-3%	-22%	?	-29%
COc1ccc(Nc2ncc(C(=O)N3CCN(c4ccc(F)cc4)CC3)c3ccccc23)cc1	-27%	?	?	23µM*	?	5.2µM*
Cc1ccc(-c2csc(N3CCC(NS(=O)(=O)c4ccc5c(c4)OCCO5)CC3)n2)cc1	-22%	i	-14%	?	?	15µM*
Cc1noc(-c2ccc(N(C)Cc3ccccc3)c([N+](=O)[O-])c2)n1	-18%	i	?	21µM*	37%	16µM*
C[C@@H]1O[C@H](CCc2cccc(Cl)c2)CC2=C1C(=O)OC(C)(C)O2	.	i	.	1.6µM*	-14%	2.9µM*
O=C(Nc1ccncc1)c1ccccc1Cl	-50%	i	-20%	-13%	.	?
COc1cc(-c2cc(C(=O)Nc3c(Cl)cc(Cl)cc3Cl)c3ccccc3n2)cc(OC)c1OC	1%	i	2%	21µM*	-9%	18µM*
Cc1cc(C)n(C(=O)/C(C#N)=N/Nc2cc(Cl)cc(Cl)c2)n1	7%	?	?	3.3µM*	.	2.6µM*
O=C(COC(=O)Cc1ccccc1[N+](=O)[O-])NC1CCCC1	7%	i	0%	7%	-10%	9%
O=C(NN1c2ccccc2CCc2ccccc21)c1ccccc1Br	-8%	i	-7%	21µM*	-25%	?
O=C(Nc1cccc(-c2cccc(F)c2)c1)C1CCN(Cc2ccc(CO)o2)CC1	-24%	i	?	?	-18%	?
CCOC(=O)C1CCCN(c2nc3c(S(=O)(=O)c4ccc(CC)cc4)nnn3c3ccc(Cl)cc23)C1 (stereo unspecified)	-14%	i	0%	?	13%	?
CCc1cccc2sc(N3CCN(C(=O)c4ccc([N+](=O)[O-])o4)CC3)nc12	-96%	.	18µM*	?	?	?
Cc1ccc(S(=O)(=O)N(CCc2ccccc2)CC(=O)Nc2cc(C)ccc2C)cc1	-14%	i	0%	?	-4%	16µM*
CSc1nc2cc(S(=O)(=O)N3CCOCC3)ccc2s1	-4%	i	-2%	-14%	8%	-4%
COC(=O)c1cccc(NC(=O)c2cc3sccc3n2C)c1	-7%	i	-1%	?	6%	21µM*
O=S(=O)(c1ccc(N2CC=C(c3ccccc3)CC2)nc1)N1CCCC1	-6%	i	-16%	16µM*	?	18µM*
SMILES	HepG2 tox	ATXN viability	TGFb SMAD3 inh	DT40 TDP1 CPT	ATXN2 expr inh	TDP1 cell noCPT
CCN1CCN(CCCNC(=O)c2cc3c(s2)-c2c(C)cccc2OC3)CC1	-89%	i	?	4.6µM*	-17%	5.8µM*
CCCN1CNc2c(c(=O)[nH]c(=S)n2CCc2ccc(OC)c(OC)c2)C1	15%	i	0%	3%	i	-23%
COCCNC(=O)CN1N=C(c2ccc(OC)cc2)CCC1=O	1%	i	0%	?	-12%	-9%
CCOC(=O)[C@]12CCCC=C1N(Cc1ccc(Cl)cc1Cl)C(=O)[C@H](CC(=O)N1CCN(C(=O)C3CC3)CC1)C2	.	i	.	?	-8%	?
CC(C)CC1Nc2ncnc(N3CCCCC3)c2N(Cc2ccccc2)C1=O (stereo unspecified)	-7%	?	-4%	26µM*	-15%	18µM*
COC(=O)[C@]12CCCCC=C1N(CCC1=CCCCC1)C(=O)[C@H](CC(=O)NCc1cccc3ccccc13)C2	.	.	.	?	0%	?
COc1ccc(NC(=O)CCCS(=O)(=O)c2nc(-c3ccccc3OC)cc(C(F)(F)F)n2)c(OC)c1	-5%	i	-11%	-10%	6%	-20%
Cc1ccc(C(C(=O)NCC2CCCO2)N(C(=O)c2snc(C(N)=O)c2N)c2ccc3c(c2)OCCO3)cc1 (stereo unspecified)	-8%	i	30%	23µM*	-9%	-86%
O/N=C(/C[n+]1ccsc1)c1ccc(I)cc1	-4%	.	-3%	5µM*	.	3.5µM*
COCCNc1nc(-c2ccoc2)nc2ccccc12	.	.	.	?	.	-20%
CC(=O)OC1COC(OC(C)=O)CO1 (stereo unspecified)	23%	i	6%	-21%	3%	-16%
CCN(CC)S(=O)(=O)c1cccc(NC(=O)COC(=O)c2[nH]c(C)c(C(C)=O)c2C)c1	-18%	?	-20%	1.8µM*	.	1µM*
CC(=O)c1cccc(-c2ccnc3c2CC(C(=O)NCCC(F)(F)F)O3)c1 (stereo unspecified)	2%	i	8%	?	4%	?
